Results on 13 molecules are retold here after PubChem BioAssay (NCI).

The panel holds about 83,000 compounds, 20% with a hit somewhere; the sample as a whole holds those more often.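 Treatment: one concentration, 48 hours, 96-well format. Scoring: percent growth, with anything below 10 considered active.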 Values without a mark were called inactive. Calls of active or inactive are those of the source.

Among the test systems are SR leukemia; RPMI-8226 leukemia; OVCAR-8 ovarian; OVCAR-5 ovarian; OVCAR-4 ovarian; SK-OV-3 ovarian; IGROV1 ovarian; OVCAR-3 ovarian; HS 578T breast; NCI/ADR-RES ovarian.
Test in all cases: NCI-60 one-dose screen, 48 h (100 = growth as untreated, 0 = no growth, -100 = all killed)
What all share (conditions): 10 µM unless noted

For `Cc1ccc(S(=O)(=O)NNC(=O)/C(=C\c2ccc(Cl)cc2)c2nc3ccccc3s2)cc1`, the growth was 72.8% in the experiment with SR leukemia; 87% in the experiment with RPMI-8226 leukemia; 88.1% in the experiment with OVCAR-8 ovarian; 110% with OVCAR-5 ovarian; 94.2% in the experiment with OVCAR-4 ovarian; 105% in the experiment with SK-OV-3 ovarian. Moreover, the growth with IGROV1 ovarian was 91.4%; in the experiment on OVCAR-3 ovarian, 96%; in the experiment on HS 578T breast, 98.1%; in the experiment with NCI/ADR-RES ovarian, 97.8%.

On to `CCc1ccc(-c2cn3ccnc3c(-c3ccc4ncn(Cc5ccccc5)c4c3)n2)cc1`, for which the growth in the experiment on SR leukemia is 50.1%; with RPMI-8226 leukemia it was 44.6%; in the experiment on OVCAR-8 ovarian it was 69.2%; with OVCAR-5 ovarian it was 85.1%; in the experiment with OVCAR-4 ovarian, 64.9%; with SK-OV-3 ovarian, 99.4%. In addition, the growth is 75% in the experiment on IGROV1 ovarian, 68.8% with OVCAR-3 ovarian, 78.2% in the experiment with HS 578T breast and 58.8% with NCI/ADR-RES ovarian.

For the molecule `N#C/C(=C\c1ccc(Cl)cc1)n1nnc2cc(F)c(F)cc21`, the growth in the experiment with SR leukemia is 5.64% (active); in the experiment with RPMI-8226 leukemia it was -34.1% (active); in the experiment on OVCAR-8 ovarian it was 13.3%; in the experiment with OVCAR-5 ovarian, 22.2%; in the experiment on OVCAR-4 ovarian, 17.6%; in the experiment with SK-OV-3 ovarian it was 88.7%. The growth in the experiment with IGROV1 ovarian was 6.69% (active); in the experiment with OVCAR-3 ovarian, -0.889% (active); in the experiment on HS 578T breast it was 13.6%; in the experiment on NCI/ADR-RES ovarian, 17.6%.

For `COc1ccc(Cc2cnc(NC(=O)c3ccc4c(c3)OCCO4)s2)cc1`, the growth in the experiment with SR leukemia is 3.32% (active); in the experiment on RPMI-8226 leukemia, 15.8%; in the experiment with OVCAR-8 ovarian, 16.9%; in the experiment on OVCAR-5 ovarian it was 26.1%; in the experiment with OVCAR-4 ovarian it was 41.2%; in the experiment on SK-OV-3 ovarian it was 33.4%. For the same molecule, the growth in the experiment with IGROV1 ovarian was 20.2%; in the experiment on OVCAR-3 ovarian it was 6.58% (active); with HS 578T breast, 31.7%; in the experiment on NCI/ADR-RES ovarian it was -1.17% (active).

As for `COc1ccc(C(=O)c2cc(C)c(OC)c(C)c2)c(OC)c1OC(=O)C(Cl)Cl`, the growth in the experiment with SR leukemia was 16%; in the experiment with RPMI-8226 leukemia, 23.4%; with OVCAR-8 ovarian it was 10.1%; with OVCAR-5 ovarian, 45.2%; with OVCAR-4 ovarian, 46.7%; with SK-OV-3 ovarian, -2.06% (active). The growth in the experiment on IGROV1 ovarian is 22.3%; in the experiment on OVCAR-3 ovarian it was -4.52% (active); in the experiment with HS 578T breast, 20.5%; in the experiment on NCI/ADR-RES ovarian, -3.92% (active).

In the case of `CN(C)c1ccc(C2C(C#N)=C(/N=C/c3ccccc3)Oc3c2ccc2ccccc32)cc1` (stereo not given), the growth in the experiment on SR leukemia is 17.7%; in the experiment with RPMI-8226 leukemia, 70.6%; in the experiment on OVCAR-8 ovarian it was 89.6%; in the experiment on OVCAR-5 ovarian, 99.5%; in the experiment on OVCAR-4 ovarian, 97.4%; in the experiment with SK-OV-3 ovarian, 66.8%. In addition, the growth with IGROV1 ovarian was 49.8%; in the experiment on OVCAR-3 ovarian it was 43.7%; in the experiment on HS 578T breast it was 66.7%; in the experiment with NCI/ADR-RES ovarian, 54.4%.

Turning to `O=C1Nc2cc(-c3ccc(NC(=O)C4CC4)cc3)ccc2/C1=C/c1ccc[nH]1`, the growth with SR leukemia is 44.8%; in the experiment with RPMI-8226 leukemia it was 93.6%; with OVCAR-8 ovarian, 110%; in the experiment on OVCAR-5 ovarian it was 98%; in the experiment on OVCAR-4 ovarian, 73.4%; in the experiment on SK-OV-3 ovarian, 105%. In addition, the growth is 99.2% in the experiment with IGROV1 ovarian, 110% in the experiment on OVCAR-3 ovarian, 110% in the experiment with HS 578T breast and 106% with NCI/ADR-RES ovarian.

With `COc1ccc2c(c1)C(=O)CC(c1ccccc1OC)O2` (stereo not given), the growth in the experiment on SR leukemia is 89.3%; in the experiment with RPMI-8226 leukemia it was 105%; in the experiment with OVCAR-8 ovarian it was 100%; in the experiment on OVCAR-5 ovarian, 108%; in the experiment with OVCAR-4 ovarian, 102%; in the experiment with SK-OV-3 ovarian, 104%. Further, the growth in the experiment with IGROV1 ovarian was 79.3%; in the experiment with OVCAR-3 ovarian, 117%; with HS 578T breast, 101%; with NCI/ADR-RES ovarian, 86%.

On to `OC(c1cccc(C(F)(F)F)c1)c1cnccc1NC1CCCCC1` (stereo not given), for which the growth is 51.6% in the experiment on SR leukemia; 29.9% with RPMI-8226 leukemia; 86.9% in the experiment on OVCAR-8 ovarian; 95.3% with OVCAR-5 ovarian; 74.7% with OVCAR-4 ovarian; 95.9% in the experiment on SK-OV-3 ovarian. Also, the growth with IGROV1 ovarian was 76.3%; in the experiment with OVCAR-3 ovarian, 81.1%; with HS 578T breast, 80.6%; in the experiment on NCI/ADR-RES ovarian it was 79.1%.

On to `Nc1n[nH]c2cccc(C#Cc3cccc(C(=O)Nc4cccc(C(F)(F)F)c4)c3)c12`, for which the growth was 72% in the experiment on SR leukemia; 58.9% in the experiment with RPMI-8226 leukemia; 76.3% in the experiment on OVCAR-8 ovarian; 57.6% with OVCAR-5 ovarian; 66.2% in the experiment with OVCAR-4 ovarian; 59.6% in the experiment with SK-OV-3 ovarian. Also, the growth is 30.3% in the experiment on IGROV1 ovarian, 73.8% in the experiment on OVCAR-3 ovarian, 40.5% with HS 578T breast and 80.6% in the experiment on NCI/ADR-RES ovarian.

Regarding `COc1cc(C=O)ccc1OC1OC(COC(C)=O)C(OC(C)=O)C(OC(C)=O)C1OC(C)=O` (stereo not given), the growth in the experiment with SR leukemia is 60.7%; in the experiment with RPMI-8226 leukemia it was 92.1%; in the experiment on OVCAR-8 ovarian, 102%; in the experiment with OVCAR-5 ovarian it was 103%; in the experiment with OVCAR-4 ovarian, 103%; with SK-OV-3 ovarian it was 103%. Further, the growth is 113% in the experiment with IGROV1 ovarian, 104% with OVCAR-3 ovarian, 104% in the experiment with HS 578T breast and 103% with NCI/ADR-RES ovarian.

As to `COc1ccc(C(=O)C2C(C#N)C(C#N)C3c4ccccc4C=CN23)cc1` (stereo not given), the growth with SR leukemia was 105%; in the experiment on RPMI-8226 leukemia it was 73.1%; with OVCAR-8 ovarian, -4.32% (active); in the experiment on OVCAR-5 ovarian it was 101%; with OVCAR-4 ovarian it was 62.9%; with SK-OV-3 ovarian it was 93.6%. Also, the growth was 81% in the experiment on IGROV1 ovarian, 92.2% in the experiment on OVCAR-3 ovarian, 95.1% with HS 578T breast and 87.9% in the experiment with NCI/ADR-RES ovarian.

On to `CCC(=O)Oc1ccc(/C(=C(\C)c2ccccc2)c2ccc(OCCN3CCCCC3)cc2)cc1`, for which the growth in the experiment with SR leukemia is 20.3%; in the experiment on RPMI-8226 leukemia, 62.9%; with OVCAR-8 ovarian, 81.6%; in the experiment with OVCAR-5 ovarian, 90.9%; with OVCAR-4 ovarian, 80.6%; with SK-OV-3 ovarian, 75.5%. For the same molecule, the growth in the experiment on IGROV1 ovarian was 93.8%; in the experiment on OVCAR-3 ovarian it was 84.3%; in the experiment with HS 578T breast, 72.9%; in the experiment on NCI/ADR-RES ovarian, 74.8%.
